From PubChem BioAssay
The source made the active and inactive calls. Unless noted, how the calls were made is not given here.

How the values were obtained:
[1] = system: XIP peptide (Xip251-270) binding; assay: small-molecule binders of XIP peptide, primary screen, biochemical, small-molecule microarray, fluorescence 635/667 nm, 0.1 µg/mL protein (AID 1182); conditions: fluorescent protein binding, 635 nm, higher = more signal, called active from +8 up or from −8 down
XIP peptide (Xip251-270) = assay: small-molecule binders of XIP peptide, primary screen, biochemical, small-molecule microarray, fluorescence 635/667 nm, 0.5 µg/mL protein (AID 1183); conditions: small-molecule microarray binding, fluorescence 635 nm; higher = more signal
[2] = Plasmodium falciparum growth inhibition, primary screen, strain 3D7, DAPI fluorescence, 100 nL (AID 1184);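 further: parasites grown inside human red blood cells in medium with human serum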; conditions: P. falciparum 3D7 growth, 3 d, higher = more signal
[3] = target: Homeobox protein Hox-A13 (Mus musculus) (UniProt Q62424); assay: inhibitors of HoxA13-DNA binding, primary screen, biochemical, fluorescence polarization, labeled oligonucleotide (AID 1185); conditions: 15 min, higher = more signal, called active from +8 up or from −8 down
Homeobox protein Hox-A13 (Mus musculus), sequence (Q62424 whole entry, looked up): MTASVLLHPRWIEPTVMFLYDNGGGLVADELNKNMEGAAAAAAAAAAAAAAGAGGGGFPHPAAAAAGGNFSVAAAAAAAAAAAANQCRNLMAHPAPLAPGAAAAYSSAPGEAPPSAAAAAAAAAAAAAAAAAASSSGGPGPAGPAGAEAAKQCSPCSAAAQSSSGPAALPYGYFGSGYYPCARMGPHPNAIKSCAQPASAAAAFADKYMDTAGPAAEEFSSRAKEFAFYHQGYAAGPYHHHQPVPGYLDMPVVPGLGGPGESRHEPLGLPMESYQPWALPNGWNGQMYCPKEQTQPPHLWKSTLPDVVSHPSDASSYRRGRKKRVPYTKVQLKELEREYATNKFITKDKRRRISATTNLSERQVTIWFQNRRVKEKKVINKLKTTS

[4] = inhibitors of hydroxyurea-induced Chk1 phosphorylation, primary screen, imaging, HeLa, phospho-Chk1 antibody, percent positive cells (AID 1186); conditions: hydroxyurea-induced phospho-Chk1 immunofluorescence imaging, higher = more signal
[5] = inhibitors of hydroxyurea-induced Chk1 phosphorylation, primary screen, imaging, HeLa, phospho-Chk1 nuclear intensity (AID 1187); conditions: hydroxyurea-induced phospho-Chk1 immunofluorescence imaging, higher = more signal

SMILES	composite z-score [1]	composite z-score (XIP peptide (Xip251-270))	z-score [2]	z-score [3]	z-score [4]	z-score [5]
C=CCOC(=O)[C@H]1[C@@H]2C(=O)O[C@@H](c3ccccc3)[C@@H](c3ccccc3)N2[C@@H](c2ccc(OCCOC(=O)[C@@H]3C[C@@H]4C(=O)N[C@@H](CCCC[N+](C)(C)C)C(=O)N4[C@@H]3c3ccc(O)cc3)cc2)[C@]12C(=O)Nc1ccc(I)cc12	0.557 (inactive)	0.765	0.0373	6.46 (inactive)	-0.337 (inactive)	-0.0674 (inactive)
O=C(NC1CC1)[C@@H]1c2ccccc2C(=O)N(Cc2cc(C(F)(F)F)cc(C(F)(F)F)c2)[C@H]1c1ccc(CO)cc1	0.684 (inactive)	0.62	-1.54	-2.66 (inactive)	-0.129 (inactive)	-0.394 (inactive)
CCCC[C@H]1C[C@@H]1[C@@H]1N(C(C)=O)[C@H](c2cccc(OC)c2)CC12CC2	-0.233 (inactive)	-1.04	-0.313	-3.27 (inactive)	0.368 (inactive)	0.638 (inactive)
NCCCCCCNC(=O)[C@@H]1C[C@@H]2C(=O)N3CCC[C@H]3C(=O)N2[C@@H]1c1cccc(OCCO)c1	2.08 (inactive)	0.2	-0.772	-4.9 (inactive)	-0.705 (inactive)	-0.405 (inactive)
COCCOC(=O)N1C(=O)[C@@]2(c3cc(C#CCC(C(=O)OC)C(=O)OC)ccc31)[C@H](C(=O)Nc1nc3ccccc3s1)[C@H]1C(=O)O[C@H](c3ccccc3)[C@H](c3ccccc3)N1[C@@H]2c1ccc(O)cc1	0.224 (inactive)	0.599	-1.52	-1.93 (inactive)	0.119 (inactive)	0.359 (inactive)
CC(C)NC(=O)[C@@H]1c2ccccc2C(=O)N(Cc2ccc(OC(F)(F)F)cc2)[C@H]1c1ccc(CO)cc1	-0.514 (inactive)	0.72	-1.58	-3.72 (inactive)	0.244 (inactive)	0.137 (inactive)
[N-]=[N+]=Nc1ccccc1C[C@@]1(C(=O)NCc2ccccc2)N=C(c2ccc(OCCCO)cc2)O[C@@H]1c1ccccc1N=[N+]=[N-]	1.46 (inactive)	0.729	-2.76	-0.454 (inactive)	-0.747 (inactive)	-1.1 (inactive)
COC(=O)[C@@]1(Cc2ccc(F)cc2)[C@H]2c3cc(C(=O)N4CCCC4)n(Cc4cc(F)cc5c4OCOC5)c3C[C@H]2CN1C(=O)c1ccccc1	0.602 (inactive)	0.53	-1.6	-4.07 (inactive)	-0.142 (inactive)	-0.121 (inactive)
O=C1NC(=O)C2C1C=CC(C(O)c1ccc(B(O)O)cc1)N2Nc1ccc(Cl)cc1Cl (stereo not given)	0.185 (inactive)	-0.0187	-0.195	-4.45 (inactive)	0.549 (inactive)	0.367 (inactive)
CCCC[C@H]1OB(O)C[C@H]2C1=C(COc1ccccc1)C[C@H]1C(=O)C=CC(=O)[C@H]12	0.0738 (inactive)	-0.114	-0.948	-5.45 (inactive)	-0.177 (inactive)	-0.274 (inactive)
COC(=O)[C@@]1(Cc2ccc(F)cc2)[C@H]2c3cc(C(=O)N(C)C)n(C)c3C[C@H]2CN1C(=O)c1ccccc1	-0.0622 (inactive)	-0.153	0.386	-7.29 (inactive)	0.707 (inactive)	0.633 (inactive)
COC(=O)C(CC#Cc1ccc2c(c1)[C@]1(C(=O)N2)[C@H](C(=O)NC[C@H](O)c2ccccc2)[C@H]2C(=O)O[C@H](c3ccccc3)[C@H](c3ccccc3)N2[C@@H]1c1ccccc1OCCO)C(=O)OC	0.0226 (inactive)	0.654	-2.33	-1.39 (inactive)	0.0062 (inactive)	0.0197 (inactive)
CC=CC(O)C1C=CC2C(=O)NC(=O)C2N1Nc1ccc(Cl)cc1Cl (stereo not given)	-0.223 (inactive)	-0.186	0.179	-3.78 (inactive)	1.3 (inactive)	1.22 (inactive)
C=CCN1C(=O)[C@@]2(O[C@@H](CCn3cc([C@H](O)c4ccccc4)nn3)[C@H]([Si](C)(C)c3ccc(OC)cc3)[C@H]2C)c2cc(N3C(=O)c4cccc5cccc3c45)ccc21	0.185 (inactive)	0.21	-0.816	-3.29 (inactive)	-0.0586 (inactive)	0.311 (inactive)
CC(=O)OCC1C2CC[C@H]3C(OCc4ccc(F)cc4C(F)(F)F)OC[C@]4(C)[C@H]3C2=C(CN4C(=O)OC(C)(C)C)[C@H](C)C1COC(C)=O (stereo not given in full)	-0.07 (inactive)	0.653	-1.22	-3.13 (inactive)	0.657 (inactive)	0.833 (inactive)
CC(C)NC(=O)[C@@H]1c2ccccc2C(=O)N(Cc2ccccc2C(F)(F)F)[C@H]1c1ccc(CO)cc1	0.483 (inactive)	0.78	-0.276	-3.17 (inactive)	0.41 (inactive)	0.405 (inactive)
O=C(NCCN1CCOCC1)[C@@H]1c2ccccc2C(=O)N(Cc2ccc(OC(F)(F)F)cc2)[C@H]1c1ccc(CO)cc1	0.441 (inactive)	-0.103	-1.05	-4.13 (inactive)	0.0777 (inactive)	-0.117 (inactive)
C=CC1c2cc(O)c(OC)cc2CCN1C (stereo not given)	0.767 (inactive)	0.543	0.166	-3.83 (inactive)	0.298 (inactive)	0.468 (inactive)
COCC(=C=CC[C@H](O)c1ccccc1OCCO)C[C@H](O)COCc1ccccc1	0.195 (inactive)	0.148	-1.77	-4.37 (inactive)	0.141 (inactive)	0.058 (inactive)
CN(C)C(=O)[C@@]1(Cc2ccccc2CN=[N+]=[N-])COC(c2ccc(OCCCO)cc2)=N1	0.182 (inactive)	0.62	-2.08	-5.02 (inactive)	-0.439 (inactive)	-0.521 (inactive)
COc1cc(CO)cc(I)c1O[C@H]1C=C(C(=O)NCCO)C[C@@H](NC2CCCCCC2)[C@@H]1O	0.509 (inactive)	0.649	-3.18	-7.19 (inactive)	-0.75 (inactive)	-1.01 (inactive)
COc1cc(C(O)C2C=CC3C(=O)N(c4ccccc4)C(=O)C3N2Nc2ccccc2)cc(OC)c1OC (stereo not given)	1.1 (inactive)	0.746	0.808	-3.96 (inactive)	-0.153 (inactive)	-0.522 (inactive)
COc1ccc([Si](C)(C)[C@@H]2[C@@H](CC(=O)N3Cc4ccccc4C[C@H]3CO)O[C@]3(C(=O)N(Cc4cccc(N5CCOC5=O)c4)c4ccccc43)[C@H]2C)cc1	0.0848 (inactive)	0.672	-2.83	-2.49 (inactive)	-0.34 (inactive)	-0.695 (inactive)
O=C1[C@H]2C=C(I)[C@H](C[C@@H]2c2ccccc2)[C@@]12CO2	-0.432 (inactive)	-0.321	1.46	-1.96 (inactive)	-0.428 (inactive)	-0.0968 (inactive)
CC(C)C[C@@H]1NC(=O)[C@@]23C(=O)N[C@@H](Cc4ccccc4)C2[C@H](C)[C@@]2(C)O[C@H]2C3/C=C/C/C=C\CNC(=O)CNC1=O (stereo not given in full)	0.533 (inactive)	0.58	-0.59	-5.87 (inactive)	0.312 (inactive)	-0.0422 (inactive)
